Assay outcomes: PubChem, several laboratories
CYP2C19 act: human CYP2C19 activators, primary screen, biochemical, luminescence; Cytochrome P450 2C19 (Homo sapiens), P33261; recombinant CYP2C19, luciferin-H EGE luminescence; hits give high values; 0 = fully inhibited enzyme, 1 = untreated enzyme; activation factor at 5 µM; 96,000 tested, under 10 active; AID 1025, 2008;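 active = activation factor of at least 2 at 5 µM in the primary screen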;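 also: 0 = wells with 2.5 mM tranylcypromine and 1 = vehicle-only wells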
Target sequence (P33261 whole entry, looked up): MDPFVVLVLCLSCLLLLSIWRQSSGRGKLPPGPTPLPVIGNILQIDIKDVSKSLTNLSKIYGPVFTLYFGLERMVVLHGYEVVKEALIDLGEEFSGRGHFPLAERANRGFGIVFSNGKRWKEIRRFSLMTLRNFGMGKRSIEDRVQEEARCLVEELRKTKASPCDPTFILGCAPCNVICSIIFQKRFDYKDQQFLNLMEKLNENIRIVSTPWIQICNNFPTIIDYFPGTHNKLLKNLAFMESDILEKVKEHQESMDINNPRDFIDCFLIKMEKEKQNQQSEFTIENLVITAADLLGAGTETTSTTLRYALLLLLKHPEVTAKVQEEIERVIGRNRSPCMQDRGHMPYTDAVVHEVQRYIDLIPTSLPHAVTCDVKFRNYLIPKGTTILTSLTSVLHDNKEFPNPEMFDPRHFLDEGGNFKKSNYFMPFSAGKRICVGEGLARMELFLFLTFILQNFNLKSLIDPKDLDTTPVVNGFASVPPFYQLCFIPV
E-sel TNF inh: E-selectin induction blockers in HUVEC – imaging, immunofluorescence, high content, primary screen | HUVEC TNFa-induced E-selectin immunofluorescence | inhibition, % at 2 µM | 0.71% of 120,000 active | AID 1246, 2008;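 active = inhibition above the batch mean plus 3 SD, and confirmed as a hit on visual image review, cut at about 43% in these data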;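 also: 0% = TNF-stimulated DMSO wells and 100% = unstimulated control wells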
CYP2C9 inh: blockers of cytochrome P450 2C9 activity – biochemical, luminescence, ADME assay, primary screen. P11712. CYP2C9 Supersomes, luciferin-H conversion. inhibition, % at 5 µM. 20% of 96,000 active;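 active = blocking of liver enzyme CYP2C9 beyond about 50% at 5 µM, limit read from the data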
CYP2C19 inhib: blockers of cytochrome P450 2C19 activity – biochemical, luminescence, ADME assay, primary screen; 21% of 96,000 active; P33261; inhibition, % at 5 µM; CYP2C19 Supersomes, luciferin-H EGE luminescence, 30 min;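 active = CYP2C19 inhibition above a set limit at 5 µM in the primary screen, cut at about 50% in these data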;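 also: plate controls were negative control wells for no effect and 2.5 mM tranylcypromine positive control for full effect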
cytoskel mod: modifiers of F-actin cytoskeleton organization, primary screen, imaging, HUVEC, phalloidin staining, high-content imaging; HUVEC TNFa F-actin phalloidin imaging; inhibition, % at 2 µM; 0.18% of 91,000 active;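 active = inhibition above the batch mean plus 3 SD and confirmed as a hit by visual image inspection, cut at about 30% in these data, passing the limit was not always enough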
CYP2C9 act: human CYP2C9 activators, primary screen, biochemical, luminescence | Cytochrome P450 2C9 (Homo sapiens), P11712 | recombinant CYP2C9, luciferin-H conversion; hits give high values; factor 1 = untreated enzyme, 0 = blocked | activation factor at 5 µM | 1.4% of 96,000 active;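 active = activation factor of 2 or more for CYP2C9 at a 5 µM dose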;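 also: 0 = sulfaphenazole-blocked wells and 1 = vehicle-only wells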
Starred values were filed as active, the others as inactive; x = no result given. Only some compounds are listed: those with a hit (about 22% of all), similar ones and a draw of the others.

SMILES	CYP2C19 act	E-sel TNF inh	CYP2C9 inh	CYP2C19 inhib	cytoskel mod	CYP2C9 act
O=C(Cn1cc(C(F)(F)F)cc(Cl)c1=O)Nc1cc(S(=O)(=O)N2CCOCC2)ccc1Cl	x	4.9	x	x	x	x
O=C(COc1ccccc1[N+](=O)[O-])OC1CCS(=O)(=O)C1 (stereo not drawn)	x	-25.2	x	x	x	x
COc1ccc(NC(=O)C2CCN(C(=O)c3cccs3)CC2)c(OC)c1	0.9	5.9	16.9	13.3	-13.1	0.8
CCOC(=O)COc1ccc(Br)cc1/C=C/c1[nH]c(=O)[nH]c(=O)c1[N+](=O)[O-]	x	-7.8	x	x	x	x
O=C(NCCN1CCCC1)C1CC(=O)N(C2CCCCC2)C1 (stereo not drawn)	0.8	8.8	3.9	24.1	10.5	1
CC1CCN(C(=O)CN(c2ccc(Cl)c(C(F)(F)F)c2)S(C)(=O)=O)CC1	0.2	3.4	-133.2	75.3*	1.1	2.3*
O=C(Nc1nc2ccc(S(=O)(=O)N3CCCCC3)cc2s1)C1CCCO1 (stereo not drawn)	0.9	-11.2	77.4*	7.4	-0.1	0.2
COc1ccc(OC/C(O)=C(\C#N)c2nc3ccccc3[nH]2)cc1	1.1	x	-12.0	-14.4	0.4	1.1
O=C1C2C3c4ccccc4C(c4ccccc43)[C@@H]2C(=O)N1c1nc(-c2ccccc2)cs1 (stereo partly drawn)	x	20.2	x	x	x	x
Cc1sc2ncn(CC(=O)NCCCC(=O)N3CCN(c4ncccn4)CC3)c(=O)c2c1C	1	13.3	24.0	1.1	-30.0	0.8
CCOC(=O)C(CCCOc1cccc(CC)c1)C(=O)OCC	0.9	2.2	12.8	10.8	2.9	0.9
COc1ccc(/C=N/NC(=O)c2cc(C34CC5CC(CC(C5)C3)C4)[nH]n2)cc1O	0.6	-54.8	58.9*	40.3	2.4	0.4
Cc1ccccc1C(=O)c1c[nH]c(C(=O)NCCCn2ccnc2)c1	0.3	-4.3	92.6*	67.1*	-2.2	0.1
COC(=O)CNC(=O)CSc1nnc(C)c(=O)[nH]1	x	-63.8	x	x	x	x
Cc1ccc(NC(=O)CSc2nc(NS(=O)(=O)c3ccc(C)cc3)cc(=O)[nH]2)cc1	0.7	9.8	64.7*	27.6	-15.9	0.4
Cc1ccc(N(CC(=O)N/N=C/c2cc(C)n(-c3ccccc3)c2C)S(C)(=O)=O)c(C)c1	0.8	14.8	21.1	17.7	4.5	0.8
N#Cc1c(NC(=O)CSc2nc3c(c(C(F)(F)F)n2)CCc2ccccc2-3)sc2c1CCCC2	1	-6.3	42.3	-2.4	51.5	0.6
COC(=O)c1sc2ccccc2c1NC(=O)c1coc2ccccc2c1=O	x	-4.9	x	x	x	x
N#Cc1ccc(-c2ccccc2)nc1SCC(=O)c1cc2ccccc2oc1=O	0.9	x	75.7*	7.8	-3.4	0.2
CCN(C(=O)CCS(=O)(=O)c1ccc(Br)cc1)c1ccc2c(c1)OCO2	0.3	95.7*	6.1	67.0*	x	0.9
O=C1CC(c2ccccc2Cl)C2=C(COC2=O)N1 (stereo not drawn)	1.1	-21.4	-12.8	-10.0	24.7	1.1
O=c1sc(N2CCN(c3ccccc3F)CC2)nc2ccsc12	1.2	x	0.2	-19.2	5.3	1
CCCCN(CCCNC(=O)Cn1ncc2ccsc2c1=O)Cc1ccccc1	x	3.4	x	x	x	x
OCCCc1nc2n(n1)C(c1ccccc1)C=C(c1ccc(F)cc1)N2 (stereo not drawn)	x	-5.8	x	x	-17.5	x
O=C(/C=C/c1ccccc1)c1ccccn1	0.5	-14.1	27.2	51.2*	7.1	0.7
SMILES	CYP2C19 act	E-sel TNF inh	CYP2C9 inh	CYP2C19 inhib	cytoskel mod	CYP2C9 act
Cc1ccc2c(c1)[nH]c1c(=O)n(CCC3=CCCCC3)cnc12	0.4	-42.9	7.1	55.3*	-8.5	0.9
CC(C)[C@H](NC(=O)c1ccco1)C(=O)OCC(=O)N1CC(=O)Nc2ccccc21	x	-78.0	x	x	x	x
CCN(CC)P1(=O)OC(c2cc(OC)c(OC)c(OC)c2)=Nc2c1c(C)nn2-c1ccccc1 (stereo not drawn)	0.2	x	96.4*	78.4*	-10.8	0
CCOCCCNC(=O)C1CCN(c2cc(C)nc3c(-c4ccc(OC)c(OC)c4)c(C)nn23)CC1	1.1	-2.3	46.4	-7.4	-11.6	0.5
O=C(NC(C(=O)c1ccccc1)N1CCCCC1)c1ccccc1 (stereo not drawn)	0.2	11.0	98.8*	76.7*	x	0
c1ccc(Oc2nc(Oc3ccccc3)nc(N3CCOCC3)n2)cc1	0.4	-9.1	48.8	59.5*	20.1	0.5
Cc1c(NC(C)c2cc(Cl)ccc2O)c(=O)n(-c2ccccc2)n1C (stereo not drawn)	0	0.1	67.8*	95.7*	15.2	0.3
